Reference: PubChem BioAssay AID485314 (National Center for Advancing Translational Sciences (NCATS), 2010)
About 4,500 (1.3%) of roughly 340,000 compounds were called active. Not shown: some 5% with an inconclusive outcome. Calls follow the shape of the dose curve; as a rule, active = well fitted inhibition curve with a large enough effect; inconclusive = small, poorly fitted or top-dose-only effect, or another doubt; inactive = no such curve, though single readings can be large or run the other way. What follows is part of a selection rich in actives, with near analogues and random picks from the rest.

target: DNA polymerase beta (Homo sapiens) (UniProt P06746); experiment: qHTS Assay for Inhibitors of DNA Polymerase Beta; conditions: Pol beta primer extension/strand displacement, fluorescence kinetic; series mostly up to 114 µM; activity change, negative = inhibition: at the top concentration
How it was run: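 Homogeneous kinetic assay of primer extension and strand displacement by 10 nM Pol beta, preincubated 15 min at room temperature with compound before 50 nM substrate (final) was added. Read at 0 and 10 min; four-parameter Hill fit.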
% is scaled to controls: 0 for no effect and ±100 for the full control effect; potency is read from the fitted curve at half-maximal effect.

Row | Compound | activity change, negative = inhibition | Potency
1 | CC(=O)Nc1cccc(NC(=O)CSc2nccn2Cc2ccc3c(c2)OCO3)c1 | -15.7% (inactive) | –
2 | Cc1ccccc1N1CC(C(=O)Nc2nnc(SCCC3OCCO3)s2)CC1=O (centres undefined) | – | 14.1 µM (active)
3 | CC(C)(C)c1ccc(C(=O)Nc2ccc3c(c2)CCCN3C(=O)c2cccs2)cc1 | 47.1% (inactive) | –
4 | COc1cccc(C(c2c(O)cc(C)n(Cc3ccco3)c2=O)N2CCN(c3ccccc3)CC2)c1 (centres undefined) | 1.76% (inactive) | –
5 | COc1cc(OC)c(NC(=O)Cc2ccc(-n3c(C)nc4cccnc43)cc2)cc1Cl | 6.51% (inactive) | –
6 | O=C(N/N=C/c1ccco1)c1ccc(C(=O)N/N=C/c2ccco2)o1 | – | 17.8 µM (active)
7 | Cc1ccc(C(=O)N2CCc3cc(CNC(=O)c4ccc(Br)cc4)ccc32)cc1 | -1.22% (inactive) | –
8 | CCC(CC)C(=O)Nc1ccc(S(=O)(=O)Nc2nccs2)cc1 | 17.1% (inactive) | –
9 | CC(C)C(c1nnnn1C1CCCCC1)N1CCN(C(=O)c2ccco2)CC1 (centres undefined) | 23.6% (inactive) | –
10 | COc1cc(/C=C2/C(=O)NN(c3cccc(Cl)c3)C2=O)cc(Br)c1O | -5.39% (inactive) | –
11 | O=C(CC1N=C2c3ccccc3N=C(SCc3cccc(Cl)c3)N2C1=O)NCc1ccc2c(c1)OCO2 (centres undefined) | 1.32% (inactive) | –
12 | CC(C)c1ccc(OCC(=O)N(Cc2ccc(N(C)C)cc2)C2CCS(=O)(=O)C2)cc1 (centres undefined) | -25% (inactive) | –
13 | CCN1CCN(CCCNC(=O)c2ccc3c(c2)sc2nc(-c4ccc(OC)cc4)cn23)CC1 | 0.356% (inactive) | –
14 | Cc1cc(Cl)ccc1OCC(=O)N(Cc1ccc(N(C)C)cc1)C1CCS(=O)(=O)C1 (centres undefined) | 8.42% (inactive) | –
15 | CCCCn1c(CNC(=O)C23CC4CC(CC(C4)C2)C3)nnc1SCC(=O)Nc1ccc(C)cc1 | -23.9% (inactive) | –
16 | CCOc1cc(-c2nnc(SCC(=O)NC3CCCCC3)nc2-c2ccc(OC)c(OCC)c2)ccc1OC | 2.16% (inactive) | –
17 | Cc1cc(C(=O)N/N=C/c2ccc(O)c([N+](=O)[O-])c2)c(C)n1-c1ccc(F)cc1 | – | 20 µM (active)
18 | COc1ccc(/C=N/NC(=O)c2ccc3c(c2)OCCO3)c(OC)c1 | -7.82% (inactive) | –
19 | O=C(CN1CCN(S(=O)(=O)c2cc(Cl)ccc2Cl)CC1)c1ccc(O)c(O)c1 | – | 3.16 µM (active)
20 | CCOC(=O)C1CCN(c2ncnc3c2c(-c2ccccc2)cn3-c2cccc(C)c2)CC1 | 29.8% (inactive) | –
21 | COc1cc(OC)cc(C(=O)Nc2cc3nn(-c4ccccc4)nc3cc2Cl)c1 | 4.33% (inactive) | –
22 | O=C1c2cccc3cccc(c23)C(=O)N1CCCCCc1n[nH]c(=S)o1 | 0.636% (inactive) | –
23 | COc1ccccc1NC(=O)C(=O)c1cc(C)n(-c2ccccc2F)c1C | 4.34% (inactive) | –
24 | CCOC(=O)C1CCN(C(=O)CSc2c3c(nc4ccc(Cl)cc24)CCCC3)CC1 | -25.2% (inactive) | –
25 | O=C(NC(=O)c1ccc(Cl)c(Cl)c1)OC1CCS(=O)(=O)C1 (centres undefined) | – | 89.1 µM (active)

Row | Compound | activity change, negative = inhibition | Potency
26 | Cc1ccc(NC(=O)COc2ccc(/C=N\NC(=O)c3cccnc3)cc2)cc1C | -0.199% (inactive) | –
27 | CCc1ccc2nc3sc(C(=O)Nc4nnc(CC)s4)c(N)c3cc2c1 | – | 25.1 µM (active)
28 | COc1ccccc1N1CCN(CC(=O)NC(=O)NCc2ccco2)CC1 | 19.7% (inactive) | –
29 | O=C(Nc1ccc(C(=O)N2CCCCC2)cc1)c1cccc([N+](=O)[O-])c1 | 42.3% (inactive) | –
30 | Fc1ccccc1Oc1ncnc2c1oc1ccccc12 | 10.3% (inactive) | –
31 | CCc1ccc(NC(=O)c2sc3nc4c(cc3c2N)CN(CC)CC4)cc1 | -13.7% (inactive) | –
32 | CCOC(=O)c1c(NC(=S)NC(=O)/C=C/c2cccs2)sc(C)c1C | 1.96% [at 57.1 µM] (inactive) | –
33 | COc1ccc(OC)c(NC(=O)/C=C/c2ccc(C)o2)c1 | 11% (inactive) | –
34 | O=c1nc(N/N=C/c2ccco2)cn[nH]1 | – | 11.2 µM (active)
35 | Cc1cc(/C=C2\SC(=O)N(C)C2=O)c(C)n1-c1cccc(C(=O)O)c1 | – | 28.2 µM (active)
36 | COc1cccc(N2CCN(C(=O)CCCCCn3c(=O)[nH]c4ccccc4c3=O)CC2)c1 | 27.1% (inactive) | –
37 | O=C(CSc1nc2ccc(Nc3nc(N4CCOCC4)nc(N4CCOCC4)n3)cc2s1)NCc1ccco1 | -8.34% (inactive) | –
38 | COc1ccccc1N1CCN(S(=O)(=O)CCNC(=O)COc2ccc(F)cc2)CC1 | 13.5% (inactive) | –
39 | CCOC(=O)c1ccc(-c2ccc(/C=C(\C#N)C(=O)Nc3ccc(C)cc3)o2)cc1 | 9.25% (inactive) | –
40 | Cc1ccccc1NC(=O)CN1C(=O)N/C(=C\c2cccn2-c2cccc(C(=O)O)c2)C1=O | – | 2.24 µM (active)
41 | CCC(C)(C)n1nnnc1C(c1ccc(OC)c(OC)c1)N1CCN(C(=O)c2ccco2)CC1 (centres undefined) | -7.42% (inactive) | –
42 | O=C1CSC(=S)N1c1ccc(O)cc1 | 10.1% (inactive) | –
43 | CN(Cc1ccccc1)c1ncnc2onc(-c3ccc(F)cc3)c12 | -27% (inactive) | –
44 | CC(C)c1ccc(NC(=O)c2ccc3c(O)c(S(=O)(=O)c4ccccc4)c(=O)[nH]c3c2)cc1 | 2.35% (inactive) | –
45 | O=[N+]([O-])c1ccc(N2CCSCC2)cc1O | 0.685% (inactive) | –
46 | CN(C)[C@@H]1C(=O)C(C(N)=O)=C(O)[C@@]2(O)C(=O)C3=C(O)c4c(O)ccc(Cl)c4[C@@H](O)[C@H]3C[C@@H]12 | – | 8.91 µM (active)
47 | O=C(CCc1ccccc1)NCCc1cccs1 | 16.8% (inactive) | –
48 | NNC(=O)C1CCCn2c1nc1sc3c(c1c2=O)CCCC3 (centres undefined) | 2.75% (inactive) | –
49 | O=C(c1cnn(-c2ccc(F)cc2)c1-n1cccc1)N1CCN(c2ccc(F)cc2)CC1 | 1.09% (inactive) | –
50 | O=C(N/N=C/c1ccc(O)c(O)c1)C1c2ccccc2Oc2ccccc21 | – | 7.08 µM (active)

Row | Compound | activity change, negative = inhibition | Potency
51 | COc1ccccc1OCC(=O)Nc1nnc2n1CCS2 | -20.4% (inactive) | –
52 | CC(C)c1ccc(NC(=O)Cn2nnc(C(=O)NCCc3ccccc3)c2N)cc1 | – | 7.94 µM (active)
53 | Cc1ccc2nc(/C(C#N)=C/c3ccccc3F)[nH]c2c1 | 0.138% (inactive) | –
54 | Cc1cccc(N2CCN(S(=O)(=O)c3ccc4[nH]c5c(c4c3)CCCCC5)CC2)c1C | 5.75% (inactive) | –
55 | O=C(NCc1ccccc1Cl)C1=Cc2cc(Br)ccc2OC1 | 1.78% (inactive) | –
56 | COc1cc(NC(=O)CSc2nc3nc(C)c(Cc4ccc(C)cc4)c(C)n3n2)cc(OC)c1OC | -28.1% (inactive) | –
57 | Cc1ccc(C)c(N2CCN(C(c3ccccc3)c3nnc(-c4ccccc4)o3)CC2)c1 (centres undefined) | 2.47% (inactive) | –
58 | COc1cccc(-c2nc(CS(=O)(=O)CC(=O)N3CCN(c4cc(C)ccc4C)CC3)c(C)o2)c1 | -0.161% (inactive) | –
59 | Oc1cccc(/C=N/Nc2ccc(Cl)nn2)c1O | – | 39.8 µM (active)
60 | Cc1cccc(NC(=O)c2ccc(F)c(S(=O)(=O)N(C)C3CCCCC3)c2)c1 | 1.39% (inactive) | –
61 | CCc1cccc(C)c1Nc1c(-c2ccc(N(C)C)cc2)nc2ncccn12 | -0.565% (inactive) | –
62 | CCSc1nnc(NC(=O)c2ccc(C)cc2)s1 | -1.08% (inactive) | –
63 | CCN(CC)c1ccc(NC(=O)Cn2nc3c(cc2=O)CCCC3)c(C)c1 | -15.3% (inactive) | –
64 | COc1ccc(S(=O)(=O)NCC(c2ccc(N(C)C)cc2)N2CCc3ccccc32)cc1OC (centres undefined) | 0.31% (inactive) | –
65 | O=C(CCCN1C(=O)/C(=C/c2cccs2)SC1=S)Nc1ccc(O)cc1 | 9.43% (inactive) | –
66 | COc1ccc(C(=O)NCC(c2ccc(N(C)C)cc2)N2CCc3ccccc32)c(OC)c1 (centres undefined) | 32% (inactive) | –
67 | Cc1cc(NC(=O)c2cccc(Cl)c2)ccc1-c1cc2ccccc2oc1=O | -1.24% (inactive) | –
68 | Cc1cccc(NC(c2cccc(F)c2)c2ccc3ccc(C)nc3c2O)n1 (centres undefined) | -16.3% (inactive) | –
69 | O=C(CSc1nc2ccccc2o1)N/N=C/c1ccccc1C(=O)O | 29.7% (inactive) | –
70 | CCc1ccc(NC(=O)COC(=O)c2cccs2)cc1 | 0.301% (inactive) | –
71 | O=c1nc2s/c(=C\c3ccco3)c(=O)n2nc1Cc1ccccc1 | – | 14.1 µM (active)
72 | COc1cc(OC)c(OC)cc1/C=C/c1nc2ccccc2c(=O)n1-c1ccc(Br)c(C)c1 | 22.7% (inactive) | –
73 | COC(=O)c1cnn(-c2ccc(C(=O)Nc3ccc(OC(F)(F)F)cc3)cc2)c1N | 5.55% (inactive) | –
74 | COc1cccc(CN2CCc3nc(SCC(=O)Nc4ccccc4)[nH]c(=O)c3C2)c1 | 18.1% (inactive) | –
75 | COCCN1C=C2C(=O)C(C)(OC(=O)C3CCCC3)C(=O)C=C2C=C1c1ccsc1 (centres undefined) | 0.629% (inactive) | –

Row | Compound | activity change, negative = inhibition | Potency
76 | O=C(CSc1nccn1C1CCCC1)Nc1cc(C(F)(F)F)ccc1Cl | 6.31% (inactive) | –
77 | COC(=O)C1=C(C)N(c2ccc(Br)cc2)C(=O)/C1=C\c1ccco1 | 23.8% (inactive) | –
78 | COc1cccc(Cn2c(SCc3ccc(C(=O)N4CCCCC4)cc3)nc3ccncc32)c1 | 55.1% (inactive) | –
79 | CCS(=O)(=O)C1=NSC2=NC(=O)/C(=C\c3cc(C)n(-c4cccc(OC)c4)c3C)C(=N)N21 | -1.06% (inactive) | –
80 | CS(=O)(=O)N(CC(=O)NCc1ccco1)c1ccc2c(c1)OCO2 | – | 50.1 µM (active)
81 | COc1ccc(CCC(=O)NCCc2csc(-c3ccc(Cl)cc3)n2)cc1 | -1.93% (inactive) | –
82 | Clc1cccc(-n2ncc3c(NCCc4ccccc4)ncnc32)c1 | -25.3% (inactive) | –
83 | CCN(C(=O)CSc1nnc(C)n2c1cc1occc12)c1ccccc1 | -23.3% (inactive) | –
84 | O=c1cc2nc(-c3ccccc3)nc(SCCOc3ccc(Cl)cc3)n2[nH]1 | – | 20 µM (active)
85 | Cc1ccc(CN2CCc3nc(N4CCN(C)CC4)ncc3C2)cc1 | 32% (inactive) | –
86 | COc1ccccc1CNC(=O)C(=O)NCC(c1cccs1)S(=O)(=O)c1cccs1 (centres undefined) | 9.72% (inactive) | –
87 | CC(C)C(=O)Nc1nc2c(s1)CC(C(C)(C)C)CC2 (centres undefined) | -15.1% (inactive) | –
88 | O=C(CNS(=O)(=O)c1cccs1)N1CCN(c2ccccc2Cl)CC1 | 12% (inactive) | –
89 | CCCn1c(NCc2ccc(N(CC)CC)cc2)nc2ccccc21 | -0.488% (inactive) | –
90 | Cc1cccc(C2=N/C(=C/c3cccs3)C(=O)O2)c1 | -0.905% (inactive) | –
91 | CSc1nnc(SCc2nc3sc(C(=O)O)c(C)c3c(=O)[nH]2)s1 | – | 6.31 µM (active)
92 | CC1CCN(S(=O)(=O)c2ccc3c(ccn3CCC(=O)NCc3ccc(N(C)C)cc3)c2)CC1 | -2.55% (inactive) | –
93 | O=C(Cc1ccc(S(=O)(=O)N2CCOCC2)s1)NCCC(c1ccccc1)c1ccccc1 | – | 22.4 µM (active)
94 | COc1ccc(-c2c(C)c3ccc(O)c(CN4CCN(C)CC4)c3oc2=O)cc1OC | 27.4% (inactive) | –
95 | C=Cc1ccc(Cn2c(C(=O)O)c(CNC3CCCC3)c3ccc(C)cc32)cc1 | -0.255% (inactive) | –
96 | c1ccc(-c2cc(-c3nnc4sc(-c5ccccn5)nn34)[nH]n2)cc1 | – | 39.8 µM (active)
97 | CSC1=N/C(=C\C=C\c2cccs2)C(=O)S1 | – | 20 µM (active)
98 | COc1ccc(NC(=O)COCc2cc(-c3ccco3)on2)cc1 | 40.1% (inactive) | –
99 | O=C(CCCN1C(=O)/C(=C/c2ccccc2)SC1=S)Nc1ccc(O)cc1 | 0.267% (inactive) | –
